According to PubChem BioAssay (Tox21):
Unmarked numbers belong to inactive results. Records with an inconclusive call do not appear. Where a call stands in place of a potency, no number is given. Calls of active or inactive are those of the source. Unless noted, the call rests on the fitted dose curve; in most records, active means well fitted curve in the direction sought with a large enough effect in the repeat runs; inconclusive means weak or mixed curves; inactive means no such curve, though single readings can be large; an effect the other way counts as inactive or inconclusive.

Columns and labels:
[1] = A CellTox Green Cytotoxicity Assay to monitor cytotoxicity in HepG2 cells - 8 hour (AID 1224890); further: nearly all actives have a fitted effect of over 45% in size; further: potency means the concentration at half of the fitted maximal effect
Method in brief: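 HepG2 cells, 600/well, preincubated 5 h with CellTox Green dye, then exposed to Tox21 compounds in DMSO at 37 C for up to 40 h. Dead-cell DNA fluorescence read at the indicated time point.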

[2] = qHTS assay to identify small molecule antagonists of the estrogen receptor alpha (ER-alpha) signaling pathway using the BG1 cell line in the presence of 0.1 nM 17-beta-estradiol - cell viability counter screen (AID 1259241); further: nearly all actives have a fitted effect of over 40% in size; further: potency means the concentration at half of the fitted maximal effect
Method in brief: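 Cytotoxicity counter-screen: live-cell protease activity measured by fluorescence (30 min reagent step) in the same wells. Cells were VM7Luc4E2 with endogenous ER-alpha and ERE-driven luciferase, treated 22 hr at 37C alongside 0.1 nM 17beta-estradiol final.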

[3] = molecular target: Estrogen receptor (Homo sapiens) (UniProt P03372); experiment: qHTS assay to identify small molecule antagonists of the estrogen receptor alpha (ER-alpha) signaling pathway using the BG1 cell line in the presence of 0.1 nM 17-beta-estradiol (AID 1259244); further: nearly all actives have a fitted effect of over 50% in size; further: potency means the concentration at half of the fitted maximal effect
Chain of Estrogen receptor (Homo sapiens) (P03372 whole entry, looked up): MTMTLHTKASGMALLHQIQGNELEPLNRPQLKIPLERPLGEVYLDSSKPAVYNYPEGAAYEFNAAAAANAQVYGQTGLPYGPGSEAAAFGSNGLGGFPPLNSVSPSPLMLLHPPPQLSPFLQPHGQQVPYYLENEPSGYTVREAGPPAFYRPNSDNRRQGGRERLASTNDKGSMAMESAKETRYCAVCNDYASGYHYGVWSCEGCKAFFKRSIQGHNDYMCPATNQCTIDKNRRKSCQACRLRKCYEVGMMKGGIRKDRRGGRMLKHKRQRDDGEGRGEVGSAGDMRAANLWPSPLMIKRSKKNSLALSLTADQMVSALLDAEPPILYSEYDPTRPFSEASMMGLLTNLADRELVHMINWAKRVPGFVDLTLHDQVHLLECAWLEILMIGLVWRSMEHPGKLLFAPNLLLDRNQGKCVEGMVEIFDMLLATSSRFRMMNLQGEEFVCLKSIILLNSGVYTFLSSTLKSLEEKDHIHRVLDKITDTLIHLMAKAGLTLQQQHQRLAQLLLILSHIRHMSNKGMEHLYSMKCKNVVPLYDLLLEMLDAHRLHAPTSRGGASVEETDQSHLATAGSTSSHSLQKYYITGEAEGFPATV
Method in brief: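 VM7Luc4E2 cells (endogenous full-length ER-alpha, 4×ERE-luciferase), kept 5 days in phenol red-free, charcoal-stripped FBS medium; 4,000 cells/well. Compounds added with 0.1 nM (final) 17beta-estradiol, 22 hr at 37C; luminescence read with ONE-Glo after 30 min.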

[4] = qHTS assay to identify small molecule phospholipidosis (PLD) inducers (AID 1259344; active means well fitted curve in the direction sought with a large enough effect; an effect the other way counts as inactive or inconclusive)
Method in brief: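 Fluorescent phospholipid staining (LipidTOX Red) measured by automated microscopy in fixed HepG2 cells after 24 h treatment; nuclei counterstained with Hoechst 33342; amiodarone as reference inducer.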

[5] = qHTS assay to identify small molecule HDAC inhibitors (AID 1259364); further: nearly all actives have a fitted effect of over 45% in size; further: potency means the concentration at half of the fitted maximal effect
Method in brief: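 Wild-type HCT-116 cells, plated overnight at 37 C, exposed to compounds 2 hr at 37 C; luminogenic HDAC-Glo substrate then added 30 min at room temperature. Luminescence reports relative endogenous class I/II HDAC activity.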

[6] = qHTS assay to identify small molecule HDAC inhibitors - cell viability counter screen (AID 1259365); further: series mostly up to about 92 µM; nearly all actives have a fitted effect of over 50% in size
Method in brief: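 CellTiter-Glo luminescence (30 min, room temperature) reported viability after a 2 h compound exposure at 37 C. Cells: wild-type HCT-116, 1,500 per well, seeded the night before.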

[7] = qHTS assay to identify small molecule agonists of the sonic hedgehog signaling (Shh) pathway - cell viability counter screen (AID 1259366); further: nearly all actives have a fitted effect of over 50% in size; further: potency means the concentration at half of the fitted maximal effect
Method in brief: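 Cytotoxicity counter screen: CellTiter-Fluor reagent added after 23 h compound exposure, then 1 h at 37C and fluorescence read. Cells were 3T3 Gli1-Luc, seeded 2,000 per well and dosed 4 h post-plating.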

[8] = qHTS assay to identify small molecule antagonists of the sonic hedgehog signaling (Shh) pathway - cell viability counter screen (AID 1259367); further: nearly all actives have a fitted effect of over 55% in size; further: potency means the concentration at half of the fitted maximal effect
Method in brief: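 Using CellTiter-Fluor, viability of Gli1-Luc reporter 3T3 cells is read by fluorescence in the wells used for the Shh luciferase assay. Treatment lasts 23 hr with conditioned medium, then reagent 1 hr at 37C.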

[9] = molecular target: Androgen receptor (Homo sapiens) (UniProt P10275); experiment: qHTS assay to identify small molecule antagonists of the androgen receptor (AR) signaling pathway using the MDA cell line in the presence of 0.5 nM R1881 (AID 1259243); further: nearly all actives have a fitted effect of over 50% in size; further: potency means the concentration at half of the fitted maximal effect
Chain of Androgen receptor (Homo sapiens) (P10275 whole entry, looked up): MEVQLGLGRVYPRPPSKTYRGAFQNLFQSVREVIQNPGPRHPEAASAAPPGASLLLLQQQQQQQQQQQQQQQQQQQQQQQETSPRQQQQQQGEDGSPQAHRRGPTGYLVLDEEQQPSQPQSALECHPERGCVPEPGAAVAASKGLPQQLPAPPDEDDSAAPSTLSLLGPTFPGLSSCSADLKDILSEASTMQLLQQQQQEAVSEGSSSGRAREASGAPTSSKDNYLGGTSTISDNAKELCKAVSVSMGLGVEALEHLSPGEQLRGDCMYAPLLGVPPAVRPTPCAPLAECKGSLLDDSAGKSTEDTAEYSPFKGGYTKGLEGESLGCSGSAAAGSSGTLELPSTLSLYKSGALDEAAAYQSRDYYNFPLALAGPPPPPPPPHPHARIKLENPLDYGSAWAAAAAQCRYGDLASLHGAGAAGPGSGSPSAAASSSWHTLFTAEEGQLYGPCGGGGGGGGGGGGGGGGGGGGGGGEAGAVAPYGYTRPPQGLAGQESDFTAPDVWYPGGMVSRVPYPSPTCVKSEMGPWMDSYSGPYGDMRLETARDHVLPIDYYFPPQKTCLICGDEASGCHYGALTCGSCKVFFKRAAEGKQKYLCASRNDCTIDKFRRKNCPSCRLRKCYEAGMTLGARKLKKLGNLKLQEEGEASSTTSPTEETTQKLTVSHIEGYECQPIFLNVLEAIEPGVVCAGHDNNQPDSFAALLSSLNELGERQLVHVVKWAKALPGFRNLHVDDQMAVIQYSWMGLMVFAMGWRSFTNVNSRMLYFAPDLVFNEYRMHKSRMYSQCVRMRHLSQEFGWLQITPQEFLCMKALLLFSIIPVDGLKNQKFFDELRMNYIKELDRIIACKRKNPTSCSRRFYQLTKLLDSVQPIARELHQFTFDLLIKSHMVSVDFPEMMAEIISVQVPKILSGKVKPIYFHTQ
Method in brief: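 MDA-kb2 cells (MMTV-luciferase, responsive to AR and GR) at 3,000/well, rested 5 h at 37C, 0% CO2, then given compounds plus 0.5 nM R1881 (final) for 16 hr. Luciferase read with ONE-Glo after 30 min at room temperature.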

[10] = qHTS assay to identify small molecule antagonists of the androgen receptor (AR) signaling pathway using the MDA cell line in the presence of 0.5 nM R1881 - cell viability counter screen (AID 1259242); further: nearly all actives have a fitted effect of over 45% in size; further: potency means the concentration at half of the fitted maximal effect
Method in brief: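 MDA-kb2 cells (MMTV-luciferase, AR/GR responsive) were treated with compounds plus 0.5 nM R1881 (final) for 16 hr at 37C, 0% CO2. Viability was then read in the same wells as live-cell protease fluorescence (CellTiter-Fluor, 30 min).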

Compound: CC(=O)[C@H]1CC[C@H]2[C@@H]3C=CC4=CC(=O)CC[C@@]4(C)[C@@H]3CC[C@]12C
- Potency [1]: inactive
- Potency [2]: inactive
- Potency [3]: inactive
- outcome [4]: inactive
- Potency [5]: inactive
- Potency [6]: inactive
- Potency [7]: inactive
- Potency [8]: inactive

Compound: C[N+](C)(C)CCOC(N)=O
- Potency [1]: inactive
- Potency [2]: inactive
- Potency [9]: inactive
- outcome [4]: inactive
- Potency [5]: inactive
- Potency [7]: inactive

Compound: CC(C)CCCCCOC(=O)CCCCC(=O)OCCCCCC(C)C
- Potency [1]: inactive
- Potency [2]: inactive
- Potency [10]: inactive
- Potency [7]: inactive
- Potency [8]: inactive

Compound: CO[C@H]1C=CO[C@@]2(C)Oc3c(C)c(O)c4c(O)c(c5c(c4c3C2=O)=NC2(CCN(CC(C)C)CC2)N=5)NC(=O)/C(C)=C\C=C/[C@H](C)[C@H](O)[C@@H](C)[C@@H](O)[C@@H](C)[C@H](OC(C)=O)[C@@H]1C
- Potency [1]: inactive
- Potency [2]: 47.5 µM (active)
- Potency [9]: 67.1 µM (active)
- Potency [3]: 59.8 µM (active)
- outcome [4]: inactive
- Potency [5]: inactive
- Potency [7]: 26.7 µM (active)
- Potency [8]: 23.8 µM (active)

Compound: CC(=O)Oc1ccc(C(=C2CCCCC2)c2ccc(OC(C)=O)cc2)cc1
- Potency [1]: inactive
- Potency [2]: inactive
- Potency [3]: inactive
- outcome [4]: inactive
- Potency [5]: inactive
- Potency [7]: inactive
- Potency [8]: inactive

Compound: COc1ccc(CCC(=O)c2c(O)cc(O[C@@H]3O[C@H](CO)[C@@H](O)[C@H](O)[C@H]3O[C@@H]3O[C@@H](C)[C@H](O)[C@@H](O)[C@H]3O)cc2O)cc1O
- Potency [1]: inactive
- Potency [2]: inactive
- Potency [9]: inactive
- Potency [3]: inactive
- Potency [5]: inactive
- Potency [6]: inactive
- Potency [7]: inactive

Compound: C(=C\c1ccccc1)/CN1CCN(C(c2ccccc2)c2ccccc2)CC1
- Potency [1]: inactive
- Potency [2]: inactive
- Potency [10]: inactive
- Potency [5]: inactive
- Potency [6]: inactive
- Potency [7]: inactive
- Potency [8]: inactive

Compound: C[C@@H]1C[C@H]2[C@@H]3CCC4=CC(=O)C=C[C@]4(C)[C@@]3(F)[C@@H](O)C[C@]2(C)[C@@]1(O)C(=O)CO
- Potency [1]: inactive
- Potency [2]: inactive
- Potency [10]: inactive
- Potency [5]: inactive
- Potency [6]: inactive
- Potency [7]: inactive
- Potency [8]: inactive

Compound: CCNC(=O)N1CCN(CCCC(c2ccc(F)cc2)c2ccc(F)cc2)CC1
- Potency [1]: inactive
- Potency [2]: 26.6 µM (active)
- Potency [3]: 18.8 µM (active)
- outcome [4]: inactive
- Potency [5]: inactive
- Potency [6]: inactive
- Potency [8]: inactive

Compound: CCOC(=O)C(C)Oc1ccc(Oc2nc3ccc(Cl)cc3o2)cc1 (stereo unspecified)
- Potency [1]: inactive
- Potency [2]: inactive
- Potency [10]: inactive
- Potency [5]: inactive
- Potency [6]: inactive
- Potency [7]: inactive
- Potency [8]: inactive

Compound: CC1(C)C2=CCCC(C)(C)[C@]23CC[C@H]1C3
- Potency [1]: inactive
- Potency [2]: inactive
- Potency [10]: inactive
- Potency [5]: inactive
- Potency [6]: inactive
- Potency [7]: inactive
- Potency [8]: inactive

Compound: Cc1cc(S(=O)(=O)O)ccc1N=Nc1c(O)ccc2ccccc12
- Potency [1]: inactive
- Potency [2]: 34.4 µM (active)
- Potency [10]: 48.6 µM (active)
- Potency [5]: 0.686 µM (active)
- Potency [7]: 27.3 µM (active)

Compound: CO[C@H]1O[C@H](CO)[C@@H](O)[C@H](O)[C@H]1O
- Potency [1]: inactive
- Potency [2]: inactive
- Potency [10]: inactive
- Potency [5]: inactive
- Potency [6]: inactive
- Potency [7]: inactive
- Potency [8]: inactive

Compound: COCCOC
- Potency [1]: inactive
- Potency [2]: inactive
- Potency [10]: inactive
- Potency [5]: inactive
- Potency [7]: inactive
- Potency [8]: inactive

Compound: O=C(C(=O)c1ccccc1)c1ccccc1
- Potency [1]: inactive
- Potency [2]: inactive
- Potency [10]: inactive
- Potency [5]: inactive
- Potency [7]: inactive
- Potency [8]: inactive

Compound: NC(=O)Cn1c(=O)cc(CCN2CCN(c3nccc4sccc34)CC2)c2ccc(F)cc21
- Potency [1]: inactive
- Potency [2]: inactive
- Potency [10]: inactive
- Potency [6]: inactive

Compound: C[C@@H]1C[C@H]2[C@@H]3CCC4=CC(=O)C=C[C@]4(C)[C@@]3(F)[C@@H](O)C[C@]2(C)[C@H]1C(=O)CO
- Potency [1]: inactive
- Potency [2]: inactive
- Potency [10]: inactive
- Potency [6]: inactive
- Potency [7]: inactive
- Potency [8]: inactive

Compound: CCCOc1ccc(S(=O)(=O)N2CCN(CC)CC2)cc1-c1nc2c(CC)n(Cc3ccccn3)nc2c(=O)[nH]1
- Potency [1]: inactive
- Potency [2]: inactive
- Potency [3]: inactive
- Potency [5]: inactive
- Potency [6]: inactive

Compound: CC(=N\O)/C(C)=N/O
- Potency [1]: inactive
- Potency [2]: inactive
- Potency [10]: inactive
- Potency [5]: inactive
- Potency [6]: inactive
- Potency [7]: inactive
- Potency [8]: inactive

Compound: C=C(C)C(=O)OCCOC(=O)CC(C)=O
- Potency [1]: inactive
- Potency [2]: inactive
- Potency [10]: inactive
- Potency [6]: inactive
- Potency [7]: inactive
- Potency [8]: inactive

Compound: Cc1cnc(C)c(C)n1
- Potency [1]: inactive
- Potency [2]: inactive
- Potency [10]: inactive
- Potency [5]: inactive
- Potency [6]: inactive
- Potency [7]: inactive
- Potency [8]: inactive

Compound: COC(=O)c1cc(Cl)ccc1NS(=O)(=O)C(F)(F)F
- Potency [1]: inactive
- Potency [2]: inactive
- Potency [10]: inactive
- Potency [5]: inactive
- Potency [7]: inactive
- Potency [8]: inactive

Compound: CC1C2CC(CC2C2CCCC(O)C2)C1(C)C (stereo unspecified)
- Potency [1]: 43.6 µM (active)
- Potency [2]: inactive
- Potency [10]: inactive
- Potency [5]: inactive
- Potency [8]: inactive

Compound: O=C(N/N=C/c1ccc([N+](=O)[O-])o1)c1ccc(O)cc1
- Potency [1]: inactive
- Potency [2]: 26.6 µM (active)
- Potency [3]: 26.6 µM (active)
- outcome [4]: inactive
- Potency [5]: inactive
- Potency [6]: inactive
- Potency [7]: 29.8 µM (active)

Compound: c1cnc2c(n1)CCCC2
- Potency [1]: 38.9 µM (active)
- Potency [2]: inactive
- Potency [10]: inactive
- Potency [5]: inactive
- Potency [6]: inactive
- Potency [7]: inactive
- Potency [8]: inactive

Compound: CNCCCC1c2ccccc2C=Cc2ccccc21
- Potency [1]: inactive
- Potency [2]: inactive
- Potency [3]: inactive
- Potency [5]: inactive
- Potency [6]: inactive

Compound: CCCCCCOC(=O)C(C)C
- Potency [1]: inactive
- Potency [2]: inactive
- Potency [10]: inactive
- Potency [5]: inactive
- Potency [6]: inactive
- Potency [7]: inactive
- Potency [8]: inactive

Compound: CCCCCCCCCCCCCCC[C@H](O)[C@@H](N)CO
- Potency [1]: 23.9 µM (active)
- Potency [2]: inactive
- Potency [9]: inactive
- Potency [3]: inactive
- outcome [4]: inactive
- Potency [5]: inactive
- Potency [6]: inactive
- Potency [7]: inactive
- Potency [8]: inactive
